Among the data in ChEMBL document CHEMBL1157539, “Thousands of chemical starting points for antimalarial lead identification” (Nature, 2010) are Inhibition values, retold here.

In the assay the test system is HepG2. Briefly: GSK_TCMDC: Percent inhibition of human HepG2 cell line. Test compounds present at 10uM. It counts as functional.
With `Cc1ccc(CN2CCC(C(=O)Nc3ccc(-c4cc5ccccc5[nH]4)cc3)CC2)o1`, the Inhibition (in general, the drop in the measured response relative to a control, in per cent) turned out to be 19%.

With `O=C(NC1CCCCN(Cc2ccccc2O)C1)c1cccc(C(F)(F)F)c1.O=C(O)C(F)(F)F` (stereo unspecified), the Inhibition amounted to 0%.

On to `CCCc1cn2c3c(cc(C(=O)N[C@@H](Cc4ccccc4)[C@H](O)CNC4CCCCC4)cc13)N(CC)S(=O)(=O)CC2.O=CO`, for which the Inhibition worked out at 2%.

As for `CCCC1(NC[C@@H](O)[C@H](Cc2ccccc2)NC(=O)c2cc(NCC)cc(N3CCCCS3(=O)=O)c2)CCCCC1.Cl`, the Inhibition turned out to be 4%.

For `O=C(/C=C/c1ccc(Cl)c(Cl)c1)NCCCCN1CCCN(C(=O)Nc2ccc(Cl)c(Cl)c2)CC1`, the Inhibition is 22%.

Molecule `Cl.Ic1cc(Nc2ncnc3ccsc23)ccc1OCc1ccccc1` came in with an Inhibition of 22%.

Consider `CCN(Cc1ccccc1)C1CCN(Cc2cc(Br)ccc2O)CC1.O=C(O)C(=O)O`, for which the Inhibition was 6%.

The molecule `Br.CCCC1N=C(N)N=C(N)N1c1ccc(CC)cc1` (stereo unspecified) showed an Inhibition of 11%.

In turn, `Brc1ccc(C=NNc2nc3ccccc3[nH]2)cc1` yielded an Inhibition of 0%.

Regarding `Nc1cccc(CNCc2cccc(-c3ccc(-c4nc5cc(C(F)(F)F)ccc5[nH]4)cc3)c2)c1.O=C(O)C(F)(F)F`, the Inhibition is listed as 6%.

The molecule `CN1CCCN(c2ccnc3cc4c(cc23)N(C(=O)c2ccc(Cl)cc2Cl)CC4)CC1.Cl` yielded an Inhibition of 6%.

With `O=C(Nc1ccc(Oc2ccccc2)cc1)N(Cc1ccc(-c2ccc(CN3CCNCC3)cc2)cc1)C1CCN(Cc2ccccc2)CC1.O=C(O)C(F)(F)F`, the Inhibition is on record as 31%.

The molecule `Br.c1ccc(-c2ccc(-c3csc(Nc4ccncc4)n3)cc2)cc1` had an Inhibition of 30%.

Consider `O=C(Nc1ccc(OC2CCN(Cc3ccc(F)cc3)C2)c(Cl)c1)c1ccc(F)cc1.O=C(O)C(F)(F)F` (stereo unspecified), for which the Inhibition is listed as 10%.

`COc1ccc2nccc([C@@H](O)CN3C4CCC3CC(NCc3ccc5c(n3)NC(=O)CS5)C4)c2n1.Cl` (stereo partly specified) displayed an Inhibition of 0%.

Molecule `COc1cccc(CCc2nc3c(N4CCC(Cc5ccccc5)CC4)cccc3n2CC2CNCCO2)c1.O=C(O)C(F)(F)F` (stereo unspecified) yielded an Inhibition of 4%.

As to `Br.CCOC(=O)c1c(CNc2ccncc2)n(C)c2cc(Br)c(OC(C)=O)cc12`, the Inhibition is recorded as 0%.

`Cc1cccc(C(=O)Nc2ccnc(N3CCCN(Cc4cccc(O)c4)CC3)c2)c1.O=C(O)C(F)(F)F` showed an Inhibition of 0%.

The molecule `O=C(c1cc(-c2cccs2)n[nH]1)N1CCN(S(=O)(=O)c2ccc(Cl)s2)CC1` displayed an Inhibition of 20%.

Take `Cl.Nc1nc(N)c2c(ccc3nn(Cc4cccnc4)cc32)n1`: the Inhibition stood at 41%.

`COc1cc2c(cc1OCCN1CCC(N)CC1)N(C(=O)/C=C/c1ccccc1Cl)CC2.Cl` came in with an Inhibition of 19%.

`CCCc1cc(N2CCC(N(CC)CC)C2)nc(Nc2ccc(OC)cc2)n1` (stereo unspecified) displayed an Inhibition of 9%.

The molecule `COc1ccc(-c2ccc(NC(=O)c3cccc(C#N)c3)cc2)cc1CN1CCCC(C(N)=O)C1.O=C(O)C(F)(F)F` (stereo unspecified) returned an Inhibition of 12%.

`COCn1ccc2c3c(N)nc(N)nc3ccc21` showed an Inhibition of 63%.

For the molecule `CCCC(CNCc1cccc(OC(F)(F)F)c1)CNc1cc(=O)c2ccccc2[nH]1` (stereo unspecified), the Inhibition is 0%.

Regarding `Cc1cccc2nc(-c3ccc(-c4ccc(NC(=O)Nc5cccc(C#N)c5)cc4)s3)[nH]c12`, the Inhibition is on record as 33%.
